# Records with an inconclusive call do not appear. The source made the active and inactive calls. Rule for the calls, unless noted: active = hit-call score of the fitted dose curve at least 0.9, where 1 is the maximum; inconclusive = response in the unintended direction; inactive = score below 0.9.
# Legend:
# [1] = test system: Thyroperoxidase (TPO), gene 54314; test: CCTE_Simmons_AUR_rTPO: CCTE's Amplex UltraRed Assay for Thyroperoxidase (TPO) Inhibition, Simmons Lab (AID 2283662);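 for AC50: potency for loss of signal meaning inhibition of peroxidase activity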
# Summary of the method: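 Rat thyroid microsomal TPO + 25 uM AUR in 200 mM K phosphate; cpd 5 nM–87.5 uM [final], 8 conc, 0.5% DMSO; 300 uM H2O2 starts rxn; 37C dark 30 min; endpoint FI 544/590 nm; n=3.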
# [2] = CCTE_Simmons_CellTiterGLO_HEK293T: Viability Assessment in CCTE's Assays for Thyroperoxidase (TPO) Inhibition, Simmons Lab (AID 2283665);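 for AC50: cells exposed to compound for 24 h before readout; actives reduce ATP signal below DMSO vehicle meaning cytotoxicity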
# Summary of the method: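 ATP depletion measured in HEK293T cells after 24 h dosing (8 concentrations, 5 nM–87.5 uM final; DMSO 0.5%) using CellTiter-Glo luminescence; curves fit for loss of signal against DMSO baseline.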
# [3] = CEETOX_H295R_MTT_cell_viability: Viability Assessment in the CeeTox HT-H295R MTT Assay (AID 2283718; active = hit-call score of the fitted dose curve at least 0.9, where 1 is the maximum; inactive = score below 0.9;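 for AC50: curve fitted both ways so AC50 may mark viability loss or gain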)
# Summary of the method: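 H295R cells prestimulated 48 h with 10 uM forskolin, then exposed 48 h to test chemical (0.1% DMSO final). Viability by MTT (0.5 mg/ml, 4 h, 37 C), absorbance 570/650 nm; percent change versus DMSO, bidirectional fit.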
# [4] = target: Luciferin 4-monooxygenase (Photinus pyralis) (UniProt P08659); test: CCTE_Simmons_QuantiLum_inhib_2: CCTE's Firefly Luciferase Inhibition Assay, Simmons Lab (AID 2283767);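 for AC50: potency for inhibitors that lower luciferase luminescence relative to DMSO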
# Chain of Luciferin 4-monooxygenase (Photinus pyralis) (P08659 whole entry, looked up): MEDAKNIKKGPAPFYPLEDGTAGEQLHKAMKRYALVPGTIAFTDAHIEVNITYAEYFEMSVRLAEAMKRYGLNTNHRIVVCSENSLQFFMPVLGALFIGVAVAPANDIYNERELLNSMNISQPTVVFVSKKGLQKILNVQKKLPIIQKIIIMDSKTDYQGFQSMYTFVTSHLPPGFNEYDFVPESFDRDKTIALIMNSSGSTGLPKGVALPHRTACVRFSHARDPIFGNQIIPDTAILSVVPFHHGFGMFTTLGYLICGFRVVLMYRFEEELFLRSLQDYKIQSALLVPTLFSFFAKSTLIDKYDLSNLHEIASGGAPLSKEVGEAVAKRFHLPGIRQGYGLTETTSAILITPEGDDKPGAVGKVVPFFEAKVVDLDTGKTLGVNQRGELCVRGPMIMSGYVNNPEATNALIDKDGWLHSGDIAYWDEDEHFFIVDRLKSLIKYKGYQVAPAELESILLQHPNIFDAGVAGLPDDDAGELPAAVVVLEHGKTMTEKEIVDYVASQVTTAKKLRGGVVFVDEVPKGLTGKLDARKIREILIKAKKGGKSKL
# Summary of the method: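 Eight-point titrations of each chemical, 5 nM–87.5 uM final in 0.5% DMSO, were run in three biological replicates against recombinant luciferase for 30 min at 37C. Bioluminescence signal loss, read on reagent injection, gave the inhibition endpoint.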
# [5] = ACEA_AR_agonist_AUC_viability: ACEA Biosciences xCELLigence Real-Time Cell Analysis on Androgen Receptor Agonism for Viability (AID 2283775);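 for AC50: viability read 80 hours after compound addition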
# Summary of the method: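 Viability endpoint from xCELLigence impedance in 22Rv1 prostate cells at 80 h. Eight-point series, 100 uM maximum final.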
# [6] = ACEA_AR_antagonist_AUC_viability: ACEA Biosciences xCELLigence Real-Time Cell Analysis on Androgen Receptor Antagonism for Viability (AID 2283776);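 note: 22Rv1 human prostate cancer cells growing on impedance electrode plates; area under impedance growth curve at 80 h after dosing as viability; hits lower the growth signal relative to DMSO meaning cytotoxicity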
# Summary of the method: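 Real-time electrical impedance tracks 22Rv1 proliferation after continuous compound exposure (top 100 uM final, 1:4 steps, 8 concentrations). The 80 h area-under-curve serves as the cytotoxicity readout relative to DMSO.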
# [7] = Tanguay_ZF_120hpf_PFIN_legacy: (Legacy) Oregon State University Tanguay Lab 120 Hour Post-fertilization zebrafish Assay for Pectoral Fin Malformation (AID 2283648);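 note: each larva judged yes or no for fin defect by brightfield with dead larvae skipped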
# Summary of the method: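 Scoring of pectoral fin malformation was binary, made at 120 hpf on larvae exposed statically from 6 hpf after enzymatic chorion removal. Activity was fitted upward relative to DMSO controls at 0.64% (vol/vol).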
# [8] = Tanguay_ZF_120hpf_CFIN_legacy: (Legacy) Oregon State University Tanguay Lab 120 Hour Post-fertilization zebrafish Assay for Caudal Fin Malformation (AID 2283649)
# Summary of the method: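 Dechorionated 5D wild-type zebrafish, static exposure 6–120 hpf, 28C, sealed and dark, 0.64% v/v DMSO final. Binary fin-malformation call at 120 hpf, brightfield; gain of signal vs DMSO baseline.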
# [9] = Tanguay_ZF_120hpf_PIG_legacy: (Legacy) Oregon State University Tanguay Lab 120 Hour Post-fertilization zebrafish Assay for Pigmentation Malformation (AID 2283650)
# Summary of the method: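 Endpoint is incidence of abnormal pigmentation at 120 hpf in dechorionated 5D zebrafish exposed singly from 6 hpf at 28C, DMSO vehicle at 0.64%. Embryos dying by 24 or 120 hpf are excluded from scoring.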
# [10] = Tanguay_ZF_120hpf_CIRC_legacy: (Legacy) Oregon State University Tanguay Lab 120 Hour Post-fertilization zebrafish Assay for Circulatory Malformation (AID 2283651)
# Summary of the method: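 Binary circulatory-malformation call at 120 hpf via brightfield imaging, relative to DMSO controls. Embryos (5D strain, chorion removed) received static, light-shielded exposure at 28C.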
# [11] = Tanguay_ZF_120hpf_SWIM_legacy: (Legacy) Oregon State University Tanguay Lab 120 Hour Post-fertilization zebrafish Assay for Swim Bladder Malformation (AID 2283654);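 note: swim bladder malformation in each larva scored yes or no under brightfield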
# Summary of the method: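 Static waterborne exposure of single dechorionated Tropical 5D zebrafish embryos, 6–120 hpf, 28C, 0.64% DMSO final. Read-out: swim bladder malformation, present/absent, relative to DMSO negative control; trimethyltin chloride 5uM served as positive control.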
# [12] = Tanguay_ZF_120hpf_TRUN_legacy: (Legacy) Oregon State University Tanguay Lab 120 Hour Post-fertilization zebrafish Assay for Truncated Body (AID 2283655)
# Summary of the method: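 Whole-embryo zebrafish screen: dechorionated 5D embryos, static exposure 6–120 hpf, 28C, sealed foil-covered plates, 0.64% DMSO. Binary truncation call; gain of signal versus DMSO baseline.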
# [13] = Tanguay_ZF_120hpf_NC_legacy: (Legacy) Oregon State University Tanguay Lab 120 Hour Post-fertilization zebrafish Assay for Notochord and Tail Malformation (AID 2283656)
# Summary of the method: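 Binary notochord-distortion calls, made by brightfield inspection, form the read-out; activity is fitted in the positive direction against DMSO. Exposure ran statically from 6 to 120 hpf at 28C with 0.64% DMSO.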
# [14] = Tanguay_ZF_120hpf_TR_legacy: (Legacy) Oregon State University Tanguay Lab 120 Hour Post-fertilization zebrafish Assay for Touch Response (AID 2283667)
# Summary of the method: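 Readout is presence or absence of touch response in 120 hpf zebrafish larvae, assessed by brightfield observation after continuous static exposure at 28C. Final vehicle was 0.64% (vol/vol) DMSO.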
# [15] = Tanguay_ZF_120hpf_ActivityScore_legacy: (Legacy) Oregon State University Tanguay Lab 120 Hour Post-fertilization zebrafish Assay Score for Activity (AID 2283742)
# Summary of the method: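 In this whole-embryo screen, dechorionated zebrafish were exposed from 6 hpf until 120 hpf at 28C under a 0.64% DMSO vehicle. Developmental malformations and death were recorded by brightfield microscopy as binary endpoints.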
# [16] = STM_H9_OrnCyssISnorm_ratio: Stemina devTOX quickPredict H9 human embryonic stem cell (hESC)-based Assay for Ornithine (ORN):Cystine (CYSS) Ratio (AID 2283714)
# Summary of the method: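 H9 hESC, 72h, q24h re-dose; last-day media → acetonitrile deproteinization → UPLC-HRMS. ORN:CYSS ratio from isotope-normalized EIC areas, vs 0.1% DMSO; MTX references on each plate.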
# [17] = target: zebrafish Estrogen Receptor (ESR1), esr1 (gene 259252) (UniProt P57717); test: ATG_zfER1_XSP1: Attagene TRANS-FACTORIAL Multi-Species (XSP1) HepG2 Assay for zebrafish Estrogen Receptor (ESR1) (AID 2283772)
# Chain of zebrafish Estrogen Receptor (ESR1), esr1 (gene 259252) (P57717 whole entry, looked up, the tested form may be a part): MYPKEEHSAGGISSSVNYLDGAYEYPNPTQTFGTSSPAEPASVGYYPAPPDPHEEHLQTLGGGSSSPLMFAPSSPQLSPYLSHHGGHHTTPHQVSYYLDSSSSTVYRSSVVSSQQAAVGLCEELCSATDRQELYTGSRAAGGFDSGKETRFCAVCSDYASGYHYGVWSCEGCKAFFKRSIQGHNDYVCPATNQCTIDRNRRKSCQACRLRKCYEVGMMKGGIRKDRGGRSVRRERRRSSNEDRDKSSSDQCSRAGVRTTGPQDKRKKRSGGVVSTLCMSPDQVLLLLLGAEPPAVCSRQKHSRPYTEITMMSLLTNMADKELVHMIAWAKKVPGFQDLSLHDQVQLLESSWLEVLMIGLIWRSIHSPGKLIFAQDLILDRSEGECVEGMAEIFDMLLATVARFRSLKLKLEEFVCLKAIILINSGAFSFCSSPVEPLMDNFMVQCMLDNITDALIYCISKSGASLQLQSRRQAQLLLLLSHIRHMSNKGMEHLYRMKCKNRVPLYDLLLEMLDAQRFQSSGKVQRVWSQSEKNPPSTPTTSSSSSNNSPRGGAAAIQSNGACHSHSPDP
# Summary of the method: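 Readout: fluorescent reporter mRNA, RT-PCR plus FAM labelling, HpaI digest, capillary electrophoresis; gain-of-signal fit vs DMSO. HepG2, transient multi-reporter TRANS (NR-GAL4 chimera), 24 h chemical exposure, 3 nM 6-alpha-fluorotestosterone co-added.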
# [18] = test system: zebrafish Estrogen Receptor (ESR2B), gene 317733; test: ATG_zfER2b_XSP1: Attagene TRANS-FACTORIAL Multi-Species (XSP1) HepG2 Assay for zebrafish Estrogen Receptor (ESR2B) (AID 2283773)
# Summary of the method: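 Human hepatoma HepG2, transiently transfected with multi-reporter units; exogenous zebrafish ESR2B-Gal4 activity measured. Exposure 24 h alongside 3 nM 6-alpha-fluorotestosterone to partly stimulate AR.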
# [19] = test system: frog Estrogen Receptor (ESR2), gene 100174814; test: ATG_frER2_XSP1: Attagene TRANS-FACTORIAL Multi-Species (XSP1) HepG2 Assay for frog Estrogen Receptor (ESR2) (AID 2283774)
# Summary of the method: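 Multiplexed TRANS-format reporter assay in human hepatoma HepG2: chimeric nuclear receptor-Gal4 activity reported as mRNA induction at 24 h, detected by fluorescent RT-PCR products on capillary electrophoresis and fitted upward from DMSO baseline.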
# [20] = test system: frog Estrogen Receptor (ESR1), gene 398734; test: ATG_frER1_XSP1: Attagene TRANS-FACTORIAL Multi-Species (XSP1) HepG2 Assay for frog Estrogen Receptor (ESR1) (AID 2283777)
# Summary of the method: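 After transient transfection and 24 h compound treatment, total RNA from HepG2 cells was reverse-transcribed, amplified, FAM-labeled and resolved by capillary electrophoresis. Signal increases were fitted against DMSO controls.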
structure (smiles),measurement,setting,value
Cc1ccc(C(C)C)cc1O,outcome,[1],inactive
same,outcome,[2],inactive
same,outcome,[3],inactive
same,outcome,[4],inactive
same,outcome,[5],inactive
same,outcome,[6],inactive
CSc1nc(NC2CC2)nc(NC(C)(C)C)n1,outcome,[1],inactive
same,outcome,[2],inactive
same,outcome,[3],inactive
same,outcome,[4],inactive
same,outcome,[5],inactive
same,outcome,[6],inactive
O=Nc1ccc(Nc2ccccc2)cc1,outcome,[1],inactive
same,AC50,[2],84 µM (active)
same,AC50,[4],53.8 µM (active)
same,outcome,[5],inactive
same,outcome,[6],inactive
CN(C)c1ccc(O)c2c1C[C@H]1C[C@H]3[C@H](N(C)C)C(=O)C(C(N)=O)=C(O)[C@@]3(O)C(=O)C1=C2O,AC50,[1],0.607 µM (active)
same,outcome,[4],inactive
C=CCOc1nc(OCC=C)nc(OCC=C)n1,outcome,[3],inactive
Nc1cc([N+](=O)[O-])ccc1Cl,outcome,[3],inactive
CC(C)=CCCC(C)CC=O (stereo unspecified),outcome,[1],inactive
same,outcome,[2],inactive
same,outcome,[4],inactive
same,outcome,[5],inactive
same,outcome,[6],inactive
O=C(Cl)c1cccc(C(=O)Cl)c1,AC50,[1],7 µM (active)
same,outcome,[2],inactive
same,outcome,[4],inactive
same,AC50,[6],8.27 µM (active)
COc1cc(C(C)(C)C)c(O)c(C(C)(C)C)c1,AC50,[1],2.32 µM (active)
same,AC50,[2],26.8 µM (active)
same,outcome,[4],inactive
same,outcome,[5],inactive
same,outcome,[6],inactive
O=C(O)c1ccc([N+](=O)[O-])cc1,outcome,[7],inactive
same,outcome,[8],inactive
same,outcome,[9],inactive
same,outcome,[10],inactive
same,outcome,[11],inactive
same,outcome,[12],inactive
same,outcome,[13],inactive
same,outcome,[14],inactive
same,outcome,[3],inactive
same,outcome,[15],inactive
same,outcome,[5],inactive
Cc1ccc2n[nH]nc2c1,outcome,[3],inactive
O=C(O)C[C@H](O)C[C@H](O)/C=C/c1c(C2CC2)nc2ccccc2c1-c1ccc(F)cc1,outcome,[3],inactive
CC(C)c1cccc(O)c1,AC50,[1],25.9 µM (active)
same,outcome,[2],inactive
same,outcome,[3],inactive
same,outcome,[4],inactive
same,outcome,[6],inactive
CCCCCCCCCCCCCCCC(=O)OC[C@H](O)[C@H]1OC(=O)C(O)=C1O,AC50,[1],18.3 µM (active)
same,AC50,[2],74.2 µM (active)
same,outcome,[4],inactive
same,outcome,[5],inactive
same,outcome,[6],inactive
C=CC(C)(C)O,outcome,[3],inactive
Nc1ccc(F)c([N+](=O)[O-])c1,outcome,[3],inactive
CCCCCCCCCCCCCOS(=O)(=O)O,AC50,[1],42.6 µM (active)
same,AC50,[2],32.5 µM (active)
same,outcome,[4],inactive
same,outcome,[6],inactive
c1ccc2c(c1)c1cccc3ccc4cccc2c4c31,outcome,[1],inactive
same,outcome,[4],inactive
COc1ccc(O)cc1,AC50,[1],8.4 µM (active)
same,AC50,[2],34.2 µM (active)
same,outcome,[4],inactive
same,outcome,[5],inactive
same,outcome,[6],inactive
Cc1ccc(O)c(C(C)(C)C)c1,AC50,[1],20.6 µM (active)
same,AC50,[2],65.6 µM (active)
same,outcome,[4],inactive
same,outcome,[5],inactive
same,outcome,[6],inactive
CC1(C)[C@H](C(=O)OCc2cccc(Oc3ccccc3)c2)[C@@H]1C=C(Cl)Cl,outcome,[3],inactive
CC(C)=CCCC(C)=CCCC(C)=CCO,outcome,[1],inactive
same,AC50,[2],95 µM (active)
same,AC50,[3],54.2 µM (active)
same,outcome,[4],inactive
Cc1cccc(C)c1C,outcome,[3],inactive
O=c1cc(-c2ccccc2)oc2cc(O)cc(O)c12,AC50,[1],23 µM (active)
same,outcome,[2],inactive
same,outcome,[3],inactive
same,AC50,[4],5.53 µM (active)
same,outcome,[6],inactive
CCN(CC)CCOC(=O)c1ccc(N)cc1,outcome,[16],inactive
same,AC50,[5],20.5 µM (active)
same,outcome,[6],inactive
COc1cc2ncnc(Nc3cccc(Cl)c3)c2cc1OC,outcome,[3],inactive
CCCCc1ccc(N)cc1,AC50,[1],0.00854 µM (active)
same,AC50,[2],17.4 µM (active)
same,outcome,[4],inactive
same,outcome,[5],inactive
same,outcome,[6],inactive
c1ccc2[nH]ccc2c1,AC50,[1],1.14 µM (active)
same,outcome,[2],inactive
same,outcome,[4],inactive
same,outcome,[5],inactive
same,outcome,[6],inactive
CN(CCOc1ccc(CC2SC(=O)NC2=O)cc1)c1ccccn1 (stereo unspecified),outcome,[17],inactive
same,AC50,[18],0.0787 µM (active)
same,outcome,[19],inactive
same,AC50,[20],0.0666 µM (active)
CN(C)C(=N)N=C(N)N,outcome,[17],inactive
same,AC50,[18],100 µM (active)
CCC/C=C/C=O,outcome,[5],inactive
same,outcome,[6],inactive
O=C(O)CCCCCCCC(=O)O,outcome,[5],inactive
same,outcome,[6],inactive
BrC1CCC(Br)C(Br)CCC(Br)C(Br)CCC1Br (stereo unspecified),outcome,[5],inactive
same,outcome,[6],inactive
CCCC1CCC(=O)O1 (stereo unspecified),outcome,[6],inactive
CN(C)CCCN,outcome,[5],inactive
same,outcome,[6],inactive
O=C(O)c1ccc(C(=O)O)cc1,outcome,[6],inactive
OC1OC[C@@H](O)[C@H](O)[C@H]1O (stereo partly specified),outcome,[5],inactive
same,outcome,[6],inactive
CC(C)=CCC[C@](C)(O)[C@@H]1CC=C(C)CC1,outcome,[5],inactive
same,outcome,[6],inactive
NCCCCCCN,outcome,[6],inactive
C=O,outcome,[5],inactive
same,outcome,[6],inactive
CCN(CC)c1ccc2c(-c3ccccc3C(=O)O)c3ccc(=[N+](CC)CC)cc-3oc2c1,AC50,[5],9.44 µM (active)
same,outcome,[6],inactive
CCCCC[Si](OCC)(OCC)OCC,outcome,[5],inactive
same,outcome,[6],inactive
O=C(O)Cc1cccc2ccccc12,outcome,[5],inactive
same,outcome,[6],inactive
C[Si](O[Si](C)(C)C)O[Si](C)(C)C,outcome,[6],inactive
OCCOCCOCCOCCO,outcome,[5],inactive
same,outcome,[6],inactive
OCCN1CCNCC1,outcome,[5],inactive
same,outcome,[6],inactive
C=CC[N+](C)(C)CC=C,outcome,[6],inactive

# Reference: PubChem BioAssay (EPA / NIEHS)
